Compound activity deposited in PubChem BioAssay by several laboratories.
CYP2C9 inhib: blockers of cytochrome P450 2C9 activity – biochemical, luminescence, ADME assay, primary screen; CYP2C9 Supersomes, luciferin-H conversion; hit rate 20% among 96,000; P11712; AID 777, 2007; inhibition, % at 5 µM;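 active = blocking of liver enzyme CYP2C9 beyond about 50% at 5 µM, limit read from the data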
Target sequence (P11712 whole entry, looked up): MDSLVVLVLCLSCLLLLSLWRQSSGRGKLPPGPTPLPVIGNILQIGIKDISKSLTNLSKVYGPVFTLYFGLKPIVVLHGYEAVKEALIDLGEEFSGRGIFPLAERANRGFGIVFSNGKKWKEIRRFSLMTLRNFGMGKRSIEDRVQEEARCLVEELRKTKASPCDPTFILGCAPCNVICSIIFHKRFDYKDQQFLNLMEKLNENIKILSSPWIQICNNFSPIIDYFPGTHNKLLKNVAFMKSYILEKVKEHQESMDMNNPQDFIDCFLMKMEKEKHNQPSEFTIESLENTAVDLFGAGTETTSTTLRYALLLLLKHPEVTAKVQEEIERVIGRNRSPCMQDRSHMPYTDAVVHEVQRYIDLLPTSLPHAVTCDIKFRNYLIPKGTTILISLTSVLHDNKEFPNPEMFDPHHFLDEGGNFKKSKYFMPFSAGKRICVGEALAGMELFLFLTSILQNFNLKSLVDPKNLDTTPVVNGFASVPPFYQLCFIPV
CYP2C19 activ: human CYP2C19 activators, primary screen, biochemical, luminescence; recombinant CYP2C19, luciferin-H EGE luminescence; active compounds read high; 0 = fully inhibited enzyme, 1 = untreated enzyme; activation factor at 5 µM; 96,000 tested, under 10 active;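 active = activation factor of at least 2 at 5 µM in the primary screen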;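 note: 0 = wells with 2.5 mM tranylcypromine and 1 = vehicle-only wells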
CYP2C9 act: human CYP2C9 activators, primary screen, biochemical, luminescence. Cytochrome P450 2C9 (Homo sapiens), P11712. recombinant CYP2C9, luciferin-H conversion; active compounds read high; factor 1 = untreated enzyme, 0 = blocked. activation factor at 5 µM. hit rate 1.4% among 96,000. AID 1024, 2008;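 active = activation factor of 2 or more for CYP2C9 at a 5 µM dose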;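 note: 0 = sulfaphenazole-blocked wells and 1 = vehicle-only wells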
CYP2C19 inhib: blockers of cytochrome P450 2C19 activity – biochemical, luminescence, ADME assay, primary screen; P33261; CYP2C19 Supersomes, luciferin-H EGE luminescence, 30 min; inhibition, % at 5 µM; hit rate 21% among 96,000;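 active = CYP2C19 inhibition above a set limit at 5 µM in the primary screen, cut at about 50% in these data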;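 note: plate controls were negative control wells for no effect and 2.5 mM tranylcypromine positive control for full effect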
MRP1 act: H69AR viability gain despite doxorubicin, primary screen, MRP-1 activator project, H69AR cells, CellTiter-Glo; hit rate 0.61% among 140,000; viability increase, % at 10 µM; AID 799, 2007; viability rescue;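 active = viability gain under doxorubicin at or above a set limit, the compound median plus 3 SD, cut at about 4.7% in these data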;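 note: MRP-1 overexpressing cells given doxorubicin 25 µM after compound pretreatment; 18-22 h compound pretreatment then 72 h with doxorubicin before readout; 0% = doxorubicin-only wells and 100% = vehicle-treated cells without doxorubicin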
MRP reversal: reversal of MRP1-mediated doxorubicin resistance, primary screen, H69AR cells, doxorubicin co-treatment. H69AR cells + 2 uM doxorubicin, CellTiter-Glo, 72 h. differential viability (reversal), % at 10 µM. hit rate 0.04% among 85,000;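 active = viability drop by adding the cancer drug above about 55%, with treated viability meeting a 40% cutoff, limit read from the data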;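 note: viability without doxorubicin minus viability with 2 µM doxorubicin for each compound; larger differential means the compound sensitizes cells more to doxorubicin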
* marks the source's active call; other numbers are inactive results. Shown are actives, neighbours in structure and some others; about 21% of the full set was active somewhere.

`Cc1nn(C)cc1C1C2=C(CC(C)(C)CC2=O)OC2=C1C(=O)CC(C)(C)C2` gave MRP1 act -4.
For Cc1noc(C)c1CSc1nc2sc(C)c(C)c2c(=O)n1-c1ccccc1 the results were CYP2C9 inhib 50*, CYP2C19 activ 1, CYP2C9 act 0.5, CYP2C19 inhib -3, MRP1 act -2 and MRP reversal 5.
COc1oc(-c2ccccc2)nc1C(F)(F)F was read as CYP2C9 inhib -12, CYP2C19 activ 1.1, CYP2C9 act 1.1, CYP2C19 inhib -12, MRP1 act 1 and MRP reversal -9.
CC(C)C(C)(C#N)NC(=O)CSc1nnc(-c2ccccc2)o1 (stereo unspecified) was read as CYP2C9 inhib 9, CYP2C19 activ 0.3, CYP2C9 act 0.9, CYP2C19 inhib 68*, MRP1 act 0 and MRP reversal -3.
Screening O=C(O)CCC(=O)N1CCc2cc(S(=O)(=O)N3CCC(Cc4ccccc4)CC3)ccc21 returned CYP2C9 inhib 18, CYP2C19 activ 0.7, CYP2C9 act 0.8, CYP2C19 inhib 33, MRP1 act 0 and MRP reversal 13.
`CC(=O)OC1(C(F)(F)F)Oc2ccccc2NC1=O` (stereo unspecified) gave CYP2C9 inhib 16, CYP2C19 activ 0.5, CYP2C9 act 0.8, CYP2C19 inhib 53*, MRP1 act -1 and MRP reversal 10.
Screening CCOC(=O)c1ccccc1NC(=O)C1COc2ccccc2O1 (stereo unspecified) returned CYP2C9 inhib 31, CYP2C19 activ 0.1, CYP2C9 act 0.7, CYP2C19 inhib 87*, MRP1 act -1 and MRP reversal 15.
For CC(=O)Nc1sc2c(c1CN1CCN(c3ccccn3)CC1)CCCC2 the results were CYP2C9 inhib 31, CYP2C19 activ 0.2, CYP2C9 act 0.7, CYP2C19 inhib 82*, MRP1 act -3 and MRP reversal -6.
Screening Cc1ccc2c(c1)c1c(n2CC(O)Cn2c(C)nc3ccccc32)CCCC1 (stereo unspecified) returned CYP2C9 inhib 77*, CYP2C19 activ 0.9, CYP2C9 act 0.2, CYP2C19 inhib 14, MRP1 act -6 and MRP reversal 0.
CC1CCN(C(c2ccc(N(C)C)cc2)c2nnnn2C(C)(C)C)CC1 (stereo unspecified) was read as CYP2C9 inhib 23, CYP2C19 activ 0.4, CYP2C9 act 0.8, CYP2C19 inhib 60*, MRP1 act -2 and MRP reversal 16.
O=c1oc2cc(Cl)ccc2n1CSc1nc2ccccc2s1 was read as CYP2C9 inhib 67*, CYP2C19 activ 0.3, CYP2C9 act 0.3, CYP2C19 inhib 74*, MRP1 act -2 and MRP reversal -8.
`Cc1nc(CC(=O)N2CCN(c3cccc(C)c3C)CC2)cs1` gave CYP2C9 inhib -30, CYP2C19 activ 0.2, CYP2C9 act 1.3, CYP2C19 inhib 84*, MRP1 act -1 and MRP reversal 3.
For CCCCCOc1ccc(NS(C)(=O)=O)cc1 the results were CYP2C9 inhib 26, CYP2C19 activ 0.9, CYP2C9 act 0.7, CYP2C19 inhib 10, MRP1 act -1 and MRP reversal -7.
Screening CC(=O)N1CCN(c2ccccc2NC(=O)COc2ccc(Cl)cc2Cl)CC1 returned CYP2C9 inhib 46, CYP2C19 activ 0.2, CYP2C9 act 0.5, CYP2C19 inhib 78*, MRP1 act -6 and MRP reversal -16.
Screening CSCCC(C(=O)O)N1C(=O)c2ccc(C(=O)O)cc2C1=O (stereo unspecified) returned CYP2C9 inhib -6, CYP2C19 activ 0.1, CYP2C9 act 1.1, CYP2C19 inhib 87* and MRP1 act 0.
Screening CC(C)c1ccc(/C=N/NC(=O)c2nnn(-c3nonc3N)c2CSC2=NCCS2)cc1 returned MRP1 act -3.
Screening O=C(CNS(=O)(=O)c1c(Cl)cccc1Cl)OCc1csc(-c2ccccc2)n1 returned MRP1 act 0.
`O=C(c1cnn(C(=O)c2ccccc2)c1)c1ccccc1O` gave MRP1 act -1.
`N#Cc1c(N)nc2c(c1-c1ccncc1)CCCC2` gave CYP2C9 inhib 34, CYP2C19 activ 0.2, CYP2C9 act 0.7, CYP2C19 inhib 76*, MRP1 act -3 and MRP reversal -20.
`CC(=O)Nc1ccc(NC2=Nc3ccccc3N3C2=Nc2c(c(C)nn2-c2ccccc2)C3c2ccccc2)cc1` (stereo unspecified) gave CYP2C9 inhib 42, CYP2C19 activ 0.8, CYP2C9 act 0.6, CYP2C19 inhib 19, MRP1 act 5 and MRP reversal -12.
`S=C(NCc1ccccc1)NCC1COc2ccccc2O1` (stereo unspecified) gave CYP2C9 inhib 81*, CYP2C19 activ 0.1, CYP2C9 act 0.2, CYP2C19 inhib 93* and MRP1 act -2.
`CCOC(=O)c1sc(NC(=O)COC(=O)CNC(=O)C2CCCCC2)c(C(=O)OCC)c1C` gave MRP1 act 0.
CC(C)OC(=O)CSc1nnc(-c2ccccn2)n1C was read as CYP2C9 inhib -5, CYP2C19 activ 0.9, CYP2C9 act 1.1, CYP2C19 inhib 9, MRP1 act 1 and MRP reversal 10.
Screening Cc1c(C(=O)O)oc2ccc(S(=O)(=O)NCc3ccc(F)cc3)cc12 returned CYP2C9 inhib 72*, CYP2C19 activ 1.1, CYP2C9 act 0.3, CYP2C19 inhib -7, MRP1 act 1 and MRP reversal 9.
O=C(Nc1sc2c(c1C(=O)O)CCC2)c1ccccc1 was read as CYP2C9 inhib 22, CYP2C19 activ 0.9, CYP2C9 act 0.8, CYP2C19 inhib 13, MRP1 act 1 and MRP reversal -28.
`Cc1cc(Cl)c(S(=O)(=O)NCc2ccncc2)cc1OCC(N)=O` gave CYP2C9 inhib 16, CYP2C19 activ 0.6, CYP2C9 act 0.8, CYP2C19 inhib 45, MRP1 act -3 and MRP reversal -2.
For CCCCc1n[nH]c2c1/C(=N/O)CC(c1ccccc1)C2 (stereo unspecified) the results were CYP2C9 inhib 18, CYP2C19 activ 0.6, CYP2C9 act 0.8, CYP2C19 inhib 40, MRP1 act -2 and MRP reversal -3.
`CCOC(=O)c1c(NC(=O)CSc2nnc(CNc3ccc(F)cc3)o2)sc(C)c1C` gave CYP2C9 inhib 63*, CYP2C19 activ 0.9, CYP2C9 act 0.4, CYP2C19 inhib 12, MRP1 act 0 and MRP reversal 2.
Screening O=C1C(=O)N(O)C2CCCCC2N1O (stereo unspecified) returned MRP1 act 0.
